High-throughput results as filed in PubChem BioAssay.
HCV inh: HCV inhibition | Potency, µM (doses to about 41.8 µM), for the others: top-dose activity change, negative = inhibition, most hits filed as inhibitors | AID 651820 | Huh7.5.1 HCVcc-Cre infection, luciferase reporter, 44 h | 340,000 tested, 3.4% active; active = well fitted inhibition curve with a large enough effect; inconclusive = small, poorly fitted or top-dose-only effect, or another doubt; inactive = no such curve, though single readings can be large or run the other way; also: potency is read from the fitted curve at half-maximal effect
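A cell-based infection assay in which seeded cells (1,000 per well) receive test compound after 4 h, are inoculated with HCVcc-Cre at approximately 0.5 moi, and are incubated 44 h before luminescence detection.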
Lassa entry inh: inhibitors of Lassa virus binding or cell entry; Lassa virus pseudotype entry inhibition, cell reporter; Potency, µM (doses to about 37.9 µM), for inactives: at the top dose activity change, negative = inhibition, usual class: inhibitors; 300,000 tested, 1.2% active; calls by dose curve; tested in HEK293 cells; also: potency is read from the fitted curve at half-maximal effect; nearly all actives have a fitted effect of over 50% in size
Marburg entry inh: blocks Marburg virus binding to or entry into cells. Marburg virus pseudotyped entry inhibition, cell reporter. Potency, µM (doses to about 37.8 µM), for inactives: at the top dose activity change, negative = inhibition, usual class: inhibitors. 300,000 tested, 1.8% active. AID 540276; calls by dose curve; tested in HEK293 cells; also: potency is read from the fitted curve at half-maximal effect
HCMV antiviral: inhibitors of human cytomegalovirus; AID 1259415; HFF cells, HCMV-luciferase reporter, 72 h; active compounds read low; 410,000 tested, 4.5% active; activity change, negative = inhibition, % at 57.5 µM; in the data active = activity change below about -60%; inconclusive = no clear call, values can overlap the other calls; inactive = above about -39%
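Screen run at 2 compound doses on HFFs infected with reporter HCMV, MOI 1 PFU/cell. Luciferase activity from cell lysates at 72 h post infection gave inhibition relative to buffer-only and Salinomycin wells.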
FMDV antiviral: blocks foot and mouth disease virus; FMDV antiviral cell-based qHTS; Potency, µM (doses to about 57.9 µM), without a hit: top-dose activity change, negative = inhibition, actives largely listed as inhibitors; 410,000 tested, 1.2% active; AID 1159524; calls by dose curve; tested in HEK293T cells; also: read-out not given here; potency is read from the fitted curve at half-maximal effect; nearly all actives have a fitted effect of over 45% in size
* = called active by the depositor; u = inconclusive; x = not tested or not shown; ! = not active in a repeat; [ ] = another dose, or the depositor's remark. Shown are actives, neighbours in structure and some others; about 7.9% of the full set was active somewhere. % is scaled to controls: 0 for no effect and ±100 for the full control effect.

SMILES | HCV inh | Lassa entry inh | Marburg entry inh | HCMV antiviral | FMDV antiviral
CN(C)C(CNC(=S)Nc1ccc(F)cc1)c1cccnc1 (configuration not stated) | 10% | 17% | 8%[46.1 µM] | -13 | -12%
Cc1cc(C(F)(F)F)c(C#N)c(SCC(=O)Nc2nc3ccccc3s2)n1 | u | u | 4.5µM* | -60* | u
COC(=O)c1nn(Cc2ccccc2)c(=O)c2ccccc12 | 12% | 4% | 3% | 39 | -5%
CCN(CC)c1cc(C)c2cc(NC(=O)c3cccc(OC)c3)ccc2n1 | x | u | u | -71* | 0%
O=C1CCC[C@H]2[C@@H](Cc3ccccc3)[C@@H](NS(=O)(=O)c3cc(Cl)cc(Cl)c3)CC[C@]23CCCN13 | x | x | x | 28 | x
CC(=O)c1c(C)[nH]c(C(=O)OCC(=O)Nc2cccc(S(=O)(=O)N3CCCC3)c2)c1C | u | u | u | -65* | 14µM*
COc1ccc(/C=N/Nc2nnc(C)n2N)cc1OC(C)=O | 16% | u | u | 17 | 6%
CCCCC1CN(CCNC(=O)c2ccccn2)Cc2ccccc2O1 (configuration not stated) | x | x | x | x | -11%
COC(=O)C[N+](C)(C)CC#Cc1ccccc1 | 6% | 5.2µM* | 2% | -9 | -16%
CC(C(=O)NC1CCCCCC1)N(c1ccccc1)S(C)(=O)=O (configuration not stated) | 0% | -2% | 8.2µM* | 81 | 14%
CC(=O)Nc1ccc(S(=O)(=O)NCC(=O)Nc2ccc3c(c2)OCO3)cc1 | -14% | -4% | u | 9 | 73%
O=C1CN2CCC1C/C2=C\c1ccnc2c(Cl)cccc12 (configuration not stated) | u | x | x | u | -27%
Cn1c(-c2cccnc2)cc2cnc(Nc3ccc4c(c3)OCO4)cc21 | x | x | x | 22 | x
CN(C)CCC(C(=O)c1ccccc1)c1ccccn1 (configuration not stated) | -9% | u | u | x | 9%
Cc1ccc([C@H]2C[C@H](O)[C@@H](n3cc(-c4ccc(F)cc4)nn3)CN2CC2CCCCC2)cc1 | x | 28µM* | x | 5 | -6%
CSCC[C@H](NC(=O)OC(C)(C)C)C(=O)N1CCC(C(=O)N[C@@H](C)C(=O)NC(C)c2ccccc2)CC1 (some centres not stated) | -5% | x | x | 10 | -16%
CCc1cccc(C)c1NC(=S)N(CCOC)C(C)c1ccco1 (configuration not stated) | -13% | 1% | -6%[46.1 µM] | -66* | 1%
CC(C)CCC(O)(c1ccccc1)C(CN1CCOCC1)c1ccccc1 (configuration not stated) | u | -23% | u | -67* | u
COc1ccc(NS(=O)(=O)c2cccc(NC(=O)C34CCC(CC3)C4)c2)cc1 | u | 12µM* | u | -64* | 8%
CCOC(=O)c1c(C)[nH]c(C2=NNC(=NC3CC3)SC2)c1C | u | x | x | x | 22µM*
CCSc1nc2ccccc2[nH]1 | 4% | 0% | 1% | 0 | 20%
COc1ccc(OC)c(S(=O)(=O)N2CCCc3ccccc32)c1 | 0% | 23% | u | -102* | 8%
Cc1ccc2c(c1)C(O)(C1C(=O)N(C)c3ccccc31)C(=O)N2Cc1ccccc1 (configuration not stated) | x | x | x | -17 | x
COc1ccc(C)cc1NC(=O)CSc1nnc(COc2ccc(Cl)cc2)n1Cc1ccco1 | u | -21% | u | -84* | -28%
Cc1ccc(C)c(S(=O)(=O)N2CCC(c3nc4c(nnn4Cc4ccc(F)cc4)c(=O)[nH]3)CC2)c1 | 8% | u | -25% | -2 | -23%
SMILES | HCV inh | Lassa entry inh | Marburg entry inh | HCMV antiviral | FMDV antiviral
COc1ccc(C(=O)c2sc(Nc3ccccc3)nc2N)cc1 | -4% | u | x | -61*! | 51%
O=C(/C=C/Sc1ccccc1)c1ccc(Cl)cc1 | -59% | -71% | u | -76* | x
Cc1ccccc1S(=O)(=O)NC(=O)C1(C)CCN1C(=O)C1(c2ccccc2)CC1 (configuration not stated) | x | x | x | 4 | 29%
O=C(CSc1nc2ccccc2c(=O)[nH]1)c1cccs1 | 4% | 15% | -1% | -22 | 26%
Cn1cc(Cl)c(C(=O)Nc2nc3ccccc3s2)n1 | 18% | u | 8.2µM* | -24 | x
COC(=O)[C@]12CCCCC=C1N(Cc1ccccc1)C(=O)[C@H](CC(=O)NCc1cccc3ccccc13)C2 | x | x | x | 1 | -17%
O=C(Nc1cccs1)Nc1c(F)c(F)c(F)c(F)c1F | 7% | u | -23% | -61* | 20%
